Hit rate of the full screen: of about 310,000 compounds, about 1,000 (0.32%) were called active. The rule behind the calls is not given here. Only a sample is shown. Entries with a potency or affinity are not part of this list. Where a SMILES comes first, the peptide text is derived from it. The star is where a group is joined. Boc = CC(C)(C)OC(=O)*

As usually defined, the inhibition is the relative decrease from the control value, in per cent.

The nature of this test: Inhibition of PhoP regulon, Salmonella typhi GFP reporter cells, confirmation, 4 h (AID 1850).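 Note: 0% = induced wells with vehicle and 100% = uninduced wells.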 The note with it: Salmonella Typhi PhoP-promoter GFP reporter, fluorescence, at 50 µM, hits give high values.
Take `CC1CCN(C2CC(=O)N(c3ccccc3)C2=O)CC1` (configuration not stated): the inhibition was -1.51% (inactive).
With `CC1(C)Cc2cccc(OCC(=O)OCC(=O)NCc3ccc(F)cc3)c2O1`, the inhibition was 5.2% (inactive).
Regarding `CC1(NC(=O)c2cccc(S(=O)(=O)N3CCN(c4ccccc4)CC3)c2)CCS(=O)(=O)C1` (configuration not stated), the inhibition is -4.48% (inactive).
For the compound `CN1CC(C(=O)c2ccc(Cl)cc2)C(c2ccccc2)C1` (configuration not stated), the inhibition was -0.32% (inactive).
The value for `CN1CC(C(=O)c2ccc(Cl)cc2)C(c2ccccc2F)C1` (configuration not stated) was -5.31% (inactive); that for `CN(C)Cc1cnc2ccc(Cl)cn12` was 2.3% (inactive); that for `COc1ccc(/C=N\NS(=O)(=O)c2ccc(C)cc2)cc1COc1ccccc1[N+](=O)[O-]` was 2.43% (inactive).
The value for `Cc1ccc(CNC(=O)CSc2ncc(C(=O)Nc3ccccc3)c(=O)n2C)cc1` was 6.4% (inactive); that for `CC(C)CC(NC(=O)OC(C)(C)C)C(=O)NC(C(=O)N1CCCC1C(N)=O)C(C)C` (stereo not drawn) (Boc-Leu-Val-Pro-NH2; configuration not given here) was -15.4% (inactive); that for `CC(C)(C)OC(=O)N1CCC[C@@H]1CO` was -5.17% (inactive).
In the case of `O=c1[nH]c(=O)n(CCC2=CCCCC2)c(O)c1C=NC1CCN(Cc2ccccc2)CC1`, the inhibition is 5.62% (inactive).
As for `CC1CCCCN1CC(=O)c1ccc2cc[nH]c2c1` (configuration not stated), the inhibition was -0.31% (inactive).
As to `Cc1ccc(CC2S/C(=C(/C#N)C(=O)NCc3ccco3)N(c3ccccc3)C2=O)cc1` (configuration not stated), the inhibition is -3.66% (inactive).
As to `Cc1ccc(S(=O)(=O)NC(=NC2CCCCC2)c2ccccc2)cc1`, the inhibition is 5.09% (inactive).
In the case of `COc1cc([N+](=O)[O-])cc(/C=N/NC(=O)CSc2nnc(-c3ccccc3)n2C)c1O`, the inhibition was -13.2% (inactive).
For `Cc1nonc1NC(=O)CSc1ccccn1`, the inhibition is 6.57% (inactive).
With `COc1cc([N+](=O)[O-])cc(/C=N/NC(=O)Cn2nccc2C)c1O`, the inhibition was 14.4% (inactive).
`CCN(CC)c1ccc(/C=N/Nc2nc3ccccc3[nH]2)c(O)c1`: the inhibition is 13.9% (inactive).
On to `O=[N+]([O-])c1ccc(/C=N/Nc2ccccn2)cc1`, for which the inhibition is -0.36% (inactive).
Regarding `O=[N+]([O-])c1cccc(/C=N/Nc2ccccn2)c1`, the inhibition is 8.41% (inactive).
The value for `CC(=O)Nc1nonc1NC(=O)CSc1ccccn1` was 2.24% (inactive).
Turning to `COc1ccc(O)c(/C=N/Nc2nc3ccccc3[nH]2)c1`, the inhibition was 7.61% (inactive).
For `COc1cccc(N2CCN(C(=O)C3CCN(S(=O)(=O)c4ccc5c(c4)oc(=O)n5C)CC3)CC2)c1`, the inhibition is 8.62% (inactive).
Regarding `Cc1ccc(C)c(-c2csc(-c3cccnc3)n2)c1`, the inhibition is 1.2% (inactive).
As for `COc1ccc(-c2cc(-c3ccc(O)cc3)nc(N)c2C#N)cc1`, the inhibition is -1.2% (inactive).
As to `N#C/C(=C\c1ccccc1Cl)C(=O)Nc1ccccn1`, the inhibition was 2.25% (inactive).
Consider `COC(=O)COc1ccc(C(C2C(=O)CC(C)(C)CC2=O)C2C(=O)CC(C)(C)CC2=O)cc1`, for which the inhibition was -2.61% (inactive).
As for `NC(=S)NNC(=O)c1cccc(Br)c1`, the inhibition is -6.69% (inactive).
`Cc1ccc(-n2nc(C)c(C(C)(O)C(F)(F)F)c2N)cc1` (configuration not stated): the inhibition was 9.79% (inactive).
For the compound `O=C(NC(Cc1ccccc1)C(=O)O)/C(=C\c1ccccc1)NC(=O)c1ccc(Br)o1` (configuration not stated), the inhibition is -5.27% (inactive).
In the case of `COc1cccc(NC(=O)c2ccc(NC(=O)C(C)C)cc2)c1`, the inhibition is -3.48% (inactive).
Then `Cc1ccc(N2N=C(c3ccc(F)cc3)CC2c2ccco2)cc1` (configuration not stated), with -33.1% (inactive).
`CC1CN(C(=O)COC(=O)c2ccc(N(C)C)cc2)CC(C)O1` (configuration not stated): the inhibition is 1.66% (inactive).
For `COc1ccc(CC(=O)OCC(=O)N(C)C2CCS(=O)(=O)C2)cc1OC` (configuration not stated), the inhibition was -0.6% (inactive).
With `O=C(CSc1ccccn1)N/N=C/c1cccc([N+](=O)[O-])c1`, the inhibition was 1.33% (inactive).
Then `Cc1ccnn1CC(=O)N/N=C/c1c[nH]c2ccccc12`, with 2.22% (inactive); and `O=C(CSc1nc2ccccc2s1)NCc1cc([N+](=O)[O-])ccc1O`, with -40.6% (inactive); and `Cc1nn(C)cc1/C=N/NC(=O)CSc1ccccn1`, with 3.55% (inactive).
On to `O=C(CSc1nc2ccccc2s1)N/N=C/c1ccccc1C(=O)O`, for which the inhibition was 10.8% (inactive).
On to `O=C(CSc1ccccn1)N/N=C/c1ccccc1[N+](=O)[O-]`, for which the inhibition was -6.71% (inactive).
On to `COc1ccc(NC(=O)CN2C(=O)c3cccc4cccc2c34)cc1OC`, for which the inhibition was -7.56% (inactive).
Turning to `O=C(Cn1cc(C(F)(F)F)cc(Cl)c1=O)NCc1ccc(Cl)cc1`, the inhibition was -1.19% (inactive).
For the compound `CCCCOC(=O)c1ccc(-c2ccc(/C=N/NC(=S)NCC)o2)cc1`, the inhibition was -7.32% (inactive).
The value for `O=[N+]([O-])c1ccc(/C([O-])=C(/C(=S)NCc2ccco2)[n+]2ccccc2)cc1` was 13.8% (inactive).
Then `O=C(NC1CCN(Cc2ccccc2)CC1)C1CCN(S(=O)(=O)c2ccccc2)CC1`, with 5.66% (inactive).
On to `Clc1ccc(-c2csc(N3CCc4ccccc4C3)n2)cc1`, for which the inhibition was 5.55% (inactive).
`CC(C)CN=CC1=C(O)c2ccccc2C1=O`: the inhibition was 5.42% (inactive).
For the compound `CC(C)(C)CN1CCN(Cc2cc3ccccc3[nH]2)CC1CCO` (configuration not stated), the inhibition is 2.46% (inactive).
For the compound `Cc1cc(C)n(C(=O)Cn2nc([N+](=O)[O-])cc2C)n1`, the inhibition was -5.88% (inactive).
For `O=C1CSC(c2cccc([N+](=O)[O-])c2)N1c1ccccc1` (configuration not stated), the inhibition was 0.65% (inactive).
`CN1CCCC(CC2Oc3ccccc3Sc3ccccc32)C1` (configuration not stated): the inhibition was 11.3% (inactive).
Then `Clc1ccccc1OCCCCN1CCCCC1`, with -2.94% (inactive); and `OCCC1CN(Cc2cccc3c2OCO3)CCN1C1CCCCC1` (configuration not stated), with -4.26% (inactive); and `Cc1ccc(S(=O)(=O)N(C)C(=O)NC(=O)NS(=O)(=O)c2ccccc2)cc1`, with -5.97% (inactive).
As for `CCC(/C=C1\Sc2ccc(OC)cc2N1CC)=C\c1sc2ccc(OC)cc2[n+]1CCCS(=O)(=O)[O-]`, the inhibition was -7.82% (inactive).
In the case of `CCC(=O)/C=C1\Sc2ccc(OC)cc2N1CCO`, the inhibition was -12.9% (inactive).
With `COc1ccc(/C=N/Nc2nc(C)cc(-c3ccccc3)n2)cc1OC`, the inhibition was -1.16% (inactive).
As for `COc1ccc(-c2ccc(=O)n(Cc3cccc(Cl)c3)n2)cc1`, the inhibition is -10.8% (inactive).
Consider `Cc1cc(C)nc(/N=C(\N)Nc2cc([N+](=O)[O-])ccc2C)n1`, for which the inhibition was -1.74% (inactive).
Turning to `COc1ccc(C)cc1N/C(N)=N/c1nc(C)cc(C)n1`, the inhibition was -5.2% (inactive).
The value for `Cc1ccc(N/C(N)=N/c2nc(C)cc(C)n2)cc1` was -9.13% (inactive).
On to `CCC(=O)Nc1ccc(N/C(N)=N/c2nc(C)cc(C)n2)cc1`, for which the inhibition is -8.68% (inactive).
For the compound `O=C(NCCF)C1Nc2ccc(OC(F)(F)F)cc2C2C=CCC12` (configuration not stated), the inhibition was 9.88% (inactive).
In the case of `C=CCN(C(=O)c1csnn1)C(C(=O)NCc1ccccc1)c1c(F)cccc1Cl` (configuration not stated), the inhibition is -1.14% (inactive).
As for `CN(CC(=O)N1CCN(c2cccc(Cl)c2)CC1)S(=O)(=O)c1cccs1`, the inhibition was 2.82% (inactive).
`CCOC(=O)C(C)NC(=O)CCc1nnc2ccc(N3CCCCC3)nn12` (configuration not stated): the inhibition is 1.43% (inactive).
Then `CC(=O)c1c(C)[nH]c(C(=O)N2CCN(c3ccccn3)CC2)c1C`, with 2.98% (inactive); and `Nc1nnc(SCC(=O)OCC(=O)c2ccccc2Br)s1`, with 1.19% (inactive).
In the case of `C#CCOCCOCCOCCNc1nc(N2CCN(C(=O)Cn3cc(CCCCN)nn3)CC2)nc(N2CCN(C(=O)[C@H]([C@@H](C)CC)n3cc(CCCN=C(N)N)nn3)CC2)n1`, the inhibition was 5.45% (inactive).
The value for `C#CCOCCOCCOCCNc1nc(N2CCN(C(=O)CCCCCCCCCCNC(=O)Cn3cc(C[C@@H](C)O)nn3)CC2)nc(N2CCN(C(=O)CCCCCCCCCCNC(=O)[C@@H]([C@H](C)O)n3cc(C)nn3)CC2)n1` was -25.3% (inactive); that for `C#CCOCCOCCOCCNc1nc(N2CCN(C(=O)Cn3cc(CCCN=C(N)N)nn3)CC2)nc(N2CCN(C(=O)[C@H]([C@@H](C)CC)n3cc(CCCCN)nn3)CC2)n1` was -18% (inactive).
Consider `C#CCOCCOCCOCCNc1nc(N2CCN(C(=O)CCCCCCCCCCNC(=O)Cn3cc(C[C@@H](C)O)nn3)CC2)nc(N2CCN(C(=O)CCCCCCCCCCNC(=O)[C@@H](CCC(=O)O)n3cc(CCCCCN)nn3)CC2)n1`, for which the inhibition was -25.1% (inactive).
Then `C#CCOCCOCCOCCNc1nc(N2CCN(C(=O)CCCCCCCCCCNC(=O)[C@H](CCC(=O)O)n3cc(CCCCCN)nn3)CC2)nc(N2CCN(C(=O)CCCCCCCCCCNC(=O)[C@@H]([C@H](C)O)n3cc(C)nn3)CC2)n1`, with -1.84% (inactive); and `C#CCOCCOCCOCCNc1nc(N2CCN(C(=O)CCCCCCCCCCNC(=O)Cn3cc(CCCCCN)nn3)CC2)nc(N2CCN(C(=O)CCCCCCCCCCNC(=O)Cn3cc(C[C@@H](C)O)nn3)CC2)n1`, with -2.3% (inactive); and `C#CCOCCOCCOCCNc1nc(N2CCOCC2)nc(N2CCN(C(=O)CCCCCCCCCCNC(=O)[C@@H]([C@H](C)CC)n3cc(CCCCCN)nn3)CC2)n1`, with 2.64% (inactive).
Then `C#CCOCCOCCOCCNc1nc(N2CCN(C(=O)CCCCCCCCCCNC(=O)Cn3cc(CCCCCN)nn3)CC2)nc(N2CCN(C(=O)CCCCCCCCCCNC(=O)[C@H](CO)n3cc(CCCCCN)nn3)CC2)n1`, with 16.5% (inactive); and `CN(CC(=O)NCc1ccncc1)S(=O)(=O)c1ccc(F)cc1`, with 9.34% (inactive); and `COc1cc(C(=O)NCC(=O)N/N=C(\C)Cc2ccccc2)cc(OC)c1OC`, with 8.05% (inactive).
Then `Cc1cccc(CC(C)NC(=O)c2cc(COc3ccc(C)c(C)c3)on2)n1` (configuration not stated), with -0.63% (inactive); and `CCN(CC(=O)N1CCC(C(N)=O)CC1)S(=O)(=O)c1ccc(Cl)cc1`, with -8.55% (inactive); and `Cc1ccc(-c2noc(CSc3nnc(CCc4ccccc4)n3-c3ccccc3)n2)cc1`, with -7.22% (inactive).
Consider `CCCCc1ccc(NC(=O)Nc2c(C)n(C)n(-c3ccccc3)c2=O)cc1`, for which the inhibition was -5.72% (inactive).

For the origin of these results see PubChem BioAssay AID1850 (Southern Research Specialized Biocontainment Screening …, 2009).
